# Compound activity from PubChem.
# TDP1 cell CPT: qHTS for Inhibitors of human tyrosyl-DNA phosphodiesterase 1 (TDP1): qHTS in cells in presence of CPT. chicken DT40 Tdp1-/-;hTDP1 cells + 20 nM CPT, ATP luminescence, 48 h. Potency, µM (doses to about 46.2 µM), inactives show top-dose activity change, negative = growth inhibition, actives largely listed as inhibitors. 12% of 420,000 active. AID 686979, 2013; further: potency means the concentration at half of the fitted maximal effect; nearly all actives have a fitted effect of over 55% in size
#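 Cell growth measured by CellTiter-Glo luminescence after a minimum 48 h, 37 C compound exposure with 20 nM CPT in Tdp1-knockout DT40 cells stably expressing hTDP1, seeded 400/well; qHTS titration format.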
# IL1B secr inh: qHTS for Inhibitors of Inflammasome Signaling: IL-1-beta AlphaLISA Primary Screen | AID 743279, 2014 | 4.7% of 360,000 active | THP-1 LPS/ATP IL-1B secretion, AlphaLISA, 16 h; stronger effect = lower value | activity change, % at 57.5 µM; in the data active means activity change below about -50%; inconclusive means mostly about -30% to -49%
#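 THP-1 cells pretreated 1 hr with compounds (up to 57.5 uM final), then stimulated with LPS (250 ng/mL final) plus ATP (1.25 mM final); secreted IL-1B measured by AlphaLISA after 16 hr, decreased signal indicating inhibition.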
# TDP1 cell noCPT: qHTS for Inhibitors of human tyrosyl-DNA phosphodiesterase 1 (TDP1): qHTS in cells in absence of CPT; DT40 Tdp1-/- hTDP1 cells, no CPT, ATP luminescence, 48 h; Potency, µM (titrated, usually from 46.2 µM), inactives show at the highest dose activity change, negative = growth inhibition, actives largely listed as inhibitors; 15% of 420,000 active; AID 686978, 2013; further: potency means the concentration at half of the fitted maximal effect; nearly all actives have a fitted effect of over 55% in size
#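 Cells were dispensed at 400 per well, compounds added by pin tool, plates incubated ≥48 hr at 37 °C, then CellTiter-Glo added for 30 min at room temperature before luminescence reading. Line: DT40 Tdp1-/- complemented with hTDP1; camptothecin omitted.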
# HT1080NT lethal: qHTS for induction of synthetic lethality in tumor cells producing 2HG: qHTS for the HT-1080-NT fibrosarcoma cell line | 1.6% of 360,000 active | AID 686970, 2013 | HT-1080-NT fibrosarcoma viability, CellTiter-Glo ATP luminescence, 48 h | Potency, µM (titrated, usually from 46.1 µM), without a hit: top-dose activity, negative = less viability, usual class: cytotoxic;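 further: NT is the 2HG producing partner of a matched IDH1 knockdown line; potency means the concentration at half of the fitted maximal effect; 0% = DMSO-treated cells and -100% = media-only wells without cells; nearly all actives have a fitted effect of over 55% in size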
#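 HT-1080-NT fibrosarcoma cells (2HG-overproducing), 750 cells/well in RPMI with 5% FBS, dosed after 2 h and incubated 48 h at 37C. CellTiter-Glo luminescence normalized to DMSO and no-cell wells; concentration-response curves fitted and classed.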
# uPA generation: qHTS for Inhibitors of Cell Surface uPA Generation. cell surface uPA generation assay, qHTS. Potency, µM (highest dose often 38.3 µM), for inactives: at the highest dose activity change, negative = inhibition, most hits filed as inhibitors. 0.31% of 330,000 active. AID 540303, 2011; active means well fitted inhibition curve with a large enough effect; inconclusive means small, poorly fitted or top-dose-only effect; inactive means no such curve, though single readings can be large or run the other way; tested in mouse RAW 264.7 cells; further: potency means the concentration at half of the fitted maximal effect; nearly all actives have a fitted effect of over 55% in size
# HT1080 IDH1KD tx: qHTS for induction of synthetic lethality in tumor cells producing 2HG: qHTS for the HT-1080-IDH1KD cell line. HT-1080 IDH1 knockdown viability, ATP luminescence, 48 h. Potency, µM (doses to about 46.1 µM), for inactives: top-dose activity, negative = toxicity, usual class: cytotoxic. 2% of 360,000 active. AID 686971, 2013;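 further: potency means the concentration at half of the fitted maximal effect; 0% = DMSO wells and -100% = cell-free medium wells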
#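 After a 2 h attachment period, IDH1KD HT-1080 cells took pin-transferred compound for 48 h at 37 °C; ATP-based luminescence after 10 min room-temperature reagent incubation reported viability.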
# Active calls of the source: *; ? = inconclusive; . = no result given; ! = not active in a repeat; [ ] = another dose, or the depositor's remark. Compounds with a hit are over-represented: about 19% of the library has one in this group of screens. Unless noted, the call rests on the fitted dose curve; in most records, active means well fitted curve in the direction sought with a large enough effect; inconclusive means small, poorly fitted or top-dose-only effect, or another doubt; inactive means no such curve, though single readings can be large; an effect the other way counts as inactive or inconclusive. Unless noted, on the % scale 0 is the no-effect control and ±100 the full control effect.
SMILES,TDP1 cell CPT,IL1B secr inh,TDP1 cell noCPT,HT1080NT lethal,uPA generation,HT1080 IDH1KD tx
O=S(=O)(c1ccc(Cl)cc1)N1CCOCC1,9.3%,.,-4.7%,.,.,.
O=C(N/N=C/c1ccccn1)c1cc(-c2ccncc2)nc2ccccc12,?,-23.8,?,9.2%,7.3%,13.6%
CCc1ccc(OCC(=O)Nc2ccc(S(=O)(=O)Nc3ccccn3)cc2)cc1,16.3%,19.3,-1.5%,6.5%,-0.6%,0.5%
C=C1C(=O)[C@]23C[C@H]1CC[C@H]2[C@]1(C)[C@@H](OC(C)=O)CC[C@@](C)(C(=O)O)[C@H]1C[C@@H]3O,1.03µM*,-78.3*,1.03µM*,6.51µM*,.,5.8µM*
Cc1[nH]n(C(N)=S)c(=O)c1N=Nc1ccc(Br)cc1,23.1µM*,8.9,16.4µM*,-5.7%,5.7%,-9.0%
O=C(NCCCN1CCc2ccccc2C1)Nc1ccc(Br)cc1,?,-17.5,?,?,3.7%,18.4µM*
CC(C)(C)C(CO)NC(=O)c1ccc[nH]1 (configuration not stated),-27.2%,7.9,11.3%,10.1%,-5.2%,13.9%
CCOC(=O)N1CC=C2C(C#N)=C(N)C(C#N)(C#N)[C@H](c3ccccc3OCC)[C@H]2C1,?,14.4,?,?,-17.1%,?
Cc1ccc(NC(=O)CSc2nnc(CNC(=O)c3ccco3)n2C)cc1,-14.6%,23.2,-29.0%,-16.4%,?,-12.4%
C=C1CC[C@H](O)C/C1=C/C=C1\CCC[C@]2(C)C([C@H](C)CCCC(C)(C)O)CC[C@@H]12 (some centres not stated),0.0461µM*!,.,0.0206µM*!,.,.,.
O=C(CSc1nnc(CNC(=O)c2cccs2)o1)Nc1ccc(F)cc1F,-6.7%,25.4,18.7%,5.1%,-1.5%,7.0%
Cc1cccc(NC(=O)C(=O)NNC(=O)c2ccc(C(C)(C)C)cc2)c1,?,-0.9,?,6.51µM*,0.9%,8.2µM*
Cc1ccc(NC(=O)NCCOCCn2c(=O)oc3ccccc32)cc1C,5.8µM*,.,4.11µM*,.,.,.
CC(C)Nc1ncnc2c1ncn2[C@H]1CN(C2CCCC2)C[C@@H](CO)O1,-9.0%,-0.4,11.6%,6.5%,.,12.5%
CCCOc1ncnc2c1[nH]c1ccc(OC)cc12,6.51µM*,1.5,8.2µM*,-18.1%,4.47µM*,-9.7%
CCN(CC)CCCN=Cc1c(-c2ccccc2)[nH]n(-c2nc3ccccc3s2)c1=O,-22.5%,-28.0,?,-2.5%,-3.8%,-1.0%
O=c1[nH]nc(Br)c(=O)n1C(c1ccccc1)c1ccccc1,20.6µM*,-4.5,?,-6.3%,6.5%,-9.7%
COc1ccccc1-c1cc(C(=O)N2CCN(c3ccccc3)CC2)no1,?,20.3,-13.1%,7.9%,-4.7%,-10.4%
Cc1nnc(-c2ccc(Oc3ccc(Cl)cc3)c([N+](=O)[O-])c2)o1,?,26.5,23.1µM*,-2.3%,0.9%,0.0%
Cc1ccccc1OCCC(=O)OCC(=O)Nc1c(F)cccc1F,-12.6%,-0.1,-4.0%,5.2%,0.4%,4.8%
CCN(CC)S(=O)(=O)c1ccc(N2CCCC2)c(NC(=O)c2ccc(N3CCCC3=O)cc2)c1,-16.3%,-12.4,?,4.2%,-6.0%,-1.0%
COc1ccc(OCC(=O)NC2CCCc3ccccc32)cc1 (configuration not stated),-18.1%,-86.8*,?,-8.9%,-0.2%,-1.2%
